# Measurements taken from PubChem BioAssay.
# Active and inactive are the calls of the source.
# What was measured:
# [1] = small molecules captured by biotinylated probe aFSTL3 – biochemical, small-molecule microarray, fluorescence 635/667, stem cell growth factor project, primary screen (AID 1064); conditions: higher = more signal;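 also: measures binding of the biotinylated anti-FSTL3 antibody to printed compounds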
# [2] = binders from COS7 lysate, DM2A8 probe, primary screen, torsin A project, cell lysate, small-molecule microarray, fluorescence 635/667 (AID 1065); conditions: higher = more signal, COS7 lysate expressing mutant human TOR1A
# [3] = small molecules captured by biotinylated probe aFGF2 – biochemical, small-molecule microarray, fluorescence 635/667, stem cell growth factor project, primary screen (AID 1067); conditions: higher = more signal;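 also: measures binding of biotinylated aFGF2 protein to printed compounds on slides; z-score merges feature fluorescence and signal-to-noise across triplicate slides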
# [4] = small molecules captured by biotinylated probe aFGF10 – biochemical, small-molecule microarray, fluorescence 635/667, stem cell growth factor project, primary screen (AID 1071); conditions: higher = more signal;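 also: score merges 667 nm spot intensity and signal to noise from triplicate slides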
# [5] = molecular target: Neurogenic locus notch homolog protein 2 (Homo sapiens) (UniProt Q04721); test: small molecules binding Notch2 protein – biochemical, small-molecule microarray, 635 nm fluorescence, stem cell growth factors, primary screen (AID 1073); conditions: higher = more signal
# Neurogenic locus notch homolog protein 2 (Homo sapiens), sequence (Q04721 whole entry, looked up, canonical isoform): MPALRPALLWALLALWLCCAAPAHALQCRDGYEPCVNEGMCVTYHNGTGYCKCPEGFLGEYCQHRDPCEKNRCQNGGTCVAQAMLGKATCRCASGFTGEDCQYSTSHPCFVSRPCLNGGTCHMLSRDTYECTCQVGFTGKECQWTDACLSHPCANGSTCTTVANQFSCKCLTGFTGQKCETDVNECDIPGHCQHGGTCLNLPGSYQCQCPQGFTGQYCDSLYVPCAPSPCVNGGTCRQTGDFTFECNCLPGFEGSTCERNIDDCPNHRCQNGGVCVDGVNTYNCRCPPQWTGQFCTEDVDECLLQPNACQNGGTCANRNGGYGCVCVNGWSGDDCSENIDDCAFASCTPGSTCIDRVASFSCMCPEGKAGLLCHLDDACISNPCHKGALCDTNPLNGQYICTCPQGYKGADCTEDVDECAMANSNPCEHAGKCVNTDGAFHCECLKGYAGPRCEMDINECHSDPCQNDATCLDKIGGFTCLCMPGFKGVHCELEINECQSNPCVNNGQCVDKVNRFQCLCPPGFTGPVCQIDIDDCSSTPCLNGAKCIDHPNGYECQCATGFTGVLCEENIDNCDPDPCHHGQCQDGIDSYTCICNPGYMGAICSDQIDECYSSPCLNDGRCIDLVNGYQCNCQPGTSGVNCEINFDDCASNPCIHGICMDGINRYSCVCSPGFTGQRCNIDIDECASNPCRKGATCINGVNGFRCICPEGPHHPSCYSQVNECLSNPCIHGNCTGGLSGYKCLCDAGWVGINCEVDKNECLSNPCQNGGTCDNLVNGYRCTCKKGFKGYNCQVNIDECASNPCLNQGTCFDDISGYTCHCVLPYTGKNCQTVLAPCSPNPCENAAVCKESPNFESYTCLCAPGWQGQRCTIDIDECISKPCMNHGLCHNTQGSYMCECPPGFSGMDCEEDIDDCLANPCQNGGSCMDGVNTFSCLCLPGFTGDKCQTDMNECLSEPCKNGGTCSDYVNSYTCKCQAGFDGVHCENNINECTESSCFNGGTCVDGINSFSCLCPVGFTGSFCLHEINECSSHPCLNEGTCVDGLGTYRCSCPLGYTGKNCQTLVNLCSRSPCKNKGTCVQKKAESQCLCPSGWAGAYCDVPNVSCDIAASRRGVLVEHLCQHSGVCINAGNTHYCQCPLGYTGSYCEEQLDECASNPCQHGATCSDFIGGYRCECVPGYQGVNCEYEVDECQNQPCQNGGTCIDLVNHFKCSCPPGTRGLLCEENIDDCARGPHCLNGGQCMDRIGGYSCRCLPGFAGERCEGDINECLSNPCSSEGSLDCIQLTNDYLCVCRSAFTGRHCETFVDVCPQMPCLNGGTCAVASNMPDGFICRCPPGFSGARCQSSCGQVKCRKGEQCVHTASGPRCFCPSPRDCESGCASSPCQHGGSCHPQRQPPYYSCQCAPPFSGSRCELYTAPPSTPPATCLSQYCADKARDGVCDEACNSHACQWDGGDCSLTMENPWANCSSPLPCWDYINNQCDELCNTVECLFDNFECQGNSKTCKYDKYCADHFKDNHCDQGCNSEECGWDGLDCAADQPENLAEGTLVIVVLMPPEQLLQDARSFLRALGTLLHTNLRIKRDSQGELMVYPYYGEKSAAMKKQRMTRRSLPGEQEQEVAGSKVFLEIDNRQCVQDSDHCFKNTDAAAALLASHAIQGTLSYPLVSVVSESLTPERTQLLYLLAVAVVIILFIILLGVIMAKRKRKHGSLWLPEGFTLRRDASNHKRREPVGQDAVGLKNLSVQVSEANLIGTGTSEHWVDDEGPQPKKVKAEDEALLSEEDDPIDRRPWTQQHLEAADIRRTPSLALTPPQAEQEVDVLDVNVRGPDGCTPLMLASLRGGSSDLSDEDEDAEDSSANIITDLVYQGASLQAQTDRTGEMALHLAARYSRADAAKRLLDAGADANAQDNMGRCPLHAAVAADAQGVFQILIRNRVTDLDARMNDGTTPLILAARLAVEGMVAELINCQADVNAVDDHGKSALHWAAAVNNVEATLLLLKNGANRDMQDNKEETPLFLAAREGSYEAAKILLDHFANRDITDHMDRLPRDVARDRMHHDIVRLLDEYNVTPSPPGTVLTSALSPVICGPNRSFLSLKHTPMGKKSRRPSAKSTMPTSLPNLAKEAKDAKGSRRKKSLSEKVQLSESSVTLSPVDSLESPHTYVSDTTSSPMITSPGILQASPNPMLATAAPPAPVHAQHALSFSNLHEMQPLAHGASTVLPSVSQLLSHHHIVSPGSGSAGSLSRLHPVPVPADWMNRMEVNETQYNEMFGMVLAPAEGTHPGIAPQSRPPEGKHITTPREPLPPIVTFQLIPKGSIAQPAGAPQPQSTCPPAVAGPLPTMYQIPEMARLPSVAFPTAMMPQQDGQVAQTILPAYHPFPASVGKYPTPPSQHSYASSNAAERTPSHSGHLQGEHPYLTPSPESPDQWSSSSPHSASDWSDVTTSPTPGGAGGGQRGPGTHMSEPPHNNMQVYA
# [6] = molecular target: Pro-neuregulin-1, membrane-bound isoform (Homo sapiens) (UniProt Q02297); test: small molecules binding neuregulin-1 protein – biochemical, small-molecule microarray, fluorescence 635/667, psychiatric disease protein project, primary screen (AID 1075); conditions: NRG1 binding, 635 nm fluorescence, higher = more signal;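 also: score combines 667 nm spot fluorescence with signal to noise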
# [7] = system: Neuregulin-1 EGF-like domain; test: small molecules binding NRG1 EGF domain – biochemical, small-molecule microarray, 635 nm fluorescence, primary screen (AID 1081); conditions: higher = more signal;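 also: binding of the protein to compounds printed on small-molecule microarray slides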
# [8] = FRG1 expression reporter modulators in myotubes – cell-based, C2C12 myotubes, firefly/Renilla luciferase, luminescence, FRG1 inhibition for FSHD, primary screen (AID 1084); conditions: FRG1 promoter luciferase, higher = more signal, called active from +8 up or from −8 down
# [9] = small molecules captured by biotinylated probe aFST – biochemical, small-molecule microarray, fluorescence 635/667, stem cell growth factor project, primary screen (AID 1086); conditions: higher = more signal;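 also: score merges 667 nm fluorescence with signal-to-noise of each printed compound spot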
# [10] = binders of probe aHhip on microarray, primary screen, stem cell growth factor project, biochemical, small-molecule microarray, fluorescence 635/667 (AID 1087); conditions: higher = more signal;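 also: score merges spot fluorescence at 667nm with spot signal to noise ratio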
# [11] = system: PRMT1 (protein arginine N-methyltransferase 1); test: small molecules binding arginine methyltransferase PRMT1 – biochemical, small-molecule microarray, 635 nm fluorescence, primary screen (AID 1088); conditions: higher = more signal;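 also: binding of Prmt1 protein to compounds spotted on small-molecule microarray slides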
# [12] = growth effects on S. cerevisiae YJM789 – YJM789 clinical isolate, OD600, 24 h, basal, primary screen (AID 1089); conditions: higher = more signal, called active from +8 up or from −8 down;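 also: growth of clinical yeast isolate S. cerevisiae YJM 789 seeded 1000 cells per well; test concentration not given here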
# [13] = S. pombe growth modifiers, basal conditions – strain 972, OD600, 24 h, no modulator, primary screen (AID 1090);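 also: basal condition with compound alone and no growth modifier present; test concentration not given here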; conditions: S. pombe 972 growth, higher = more signal, called active from +8 up or from −8 down
# [14] = budding yeast growth modifiers under rapamycin – strain BY4716, OD600, 96 h, primary screen (AID 1091); also: test concentration not given here; conditions: S. cerevisiae BY4716 + rapamycin, higher = more signal, called active from +8 up or from −8 down
# [15] = molecular target: Torsin-1A-interacting protein 2 (Homo sapiens) (UniProt Q8NFQ8); test: small molecules binding lysate-expressed LULL1 – cell lysate, human LULL1 lysate, 635/667 nm fluorescence, primary screen (AID 1092); conditions: small-molecule microarray, hLULL1 lysate binding, 635 nm fluorescence; higher = more signal;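 also: probe is lysate of COS7 cells overexpressing human LULL1; score merges per-feature 667 nm fluorescence with signal-to-noise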
# [16] = optical density change of DRC41 E. coli – strain DRC41, OD650, 24 h, E. coli filamentation project, primary screen (AID 1093);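 also: MC1000 strain lacking acrAB efflux and sulA so SOS filamentation is blocked; test concentration not given here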; conditions: E. coli DRC41 growth, higher = more signal, called active from +8 up or from −8 down
# [17] = probe aLefty2 binding to arrayed compounds – biochemical, biotinylated probe, 635/667 nm fluorescence, primary screen (AID 1094); conditions: small-molecule microarray, higher = more signal;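 also: score merges spot fluorescence near 667 nm with spot signal-to-noise ratio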
# [18] = system: Noggin (protein binding on small-molecule microarray); test: small molecules binding Noggin protein – biochemical, 635/667 nm fluorescence, primary screen (AID 1095); conditions: 635 nm fluorescence, higher = more signal;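 also: score merges 667 nm feature fluorescence with signal to noise over triplicate slides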
# [19] = molecular target: Neurogenic locus notch homolog protein 3 (Homo sapiens) (UniProt Q9UM47); test: small molecules binding NOTCH3 protein – biochemical, 635/667 nm fluorescence, primary screen (AID 1096); conditions: small-molecule microarray, 635 nm fluorescence, higher = more signal
# Neurogenic locus notch homolog protein 3 (Homo sapiens), sequence (Q9UM47 whole entry, looked up): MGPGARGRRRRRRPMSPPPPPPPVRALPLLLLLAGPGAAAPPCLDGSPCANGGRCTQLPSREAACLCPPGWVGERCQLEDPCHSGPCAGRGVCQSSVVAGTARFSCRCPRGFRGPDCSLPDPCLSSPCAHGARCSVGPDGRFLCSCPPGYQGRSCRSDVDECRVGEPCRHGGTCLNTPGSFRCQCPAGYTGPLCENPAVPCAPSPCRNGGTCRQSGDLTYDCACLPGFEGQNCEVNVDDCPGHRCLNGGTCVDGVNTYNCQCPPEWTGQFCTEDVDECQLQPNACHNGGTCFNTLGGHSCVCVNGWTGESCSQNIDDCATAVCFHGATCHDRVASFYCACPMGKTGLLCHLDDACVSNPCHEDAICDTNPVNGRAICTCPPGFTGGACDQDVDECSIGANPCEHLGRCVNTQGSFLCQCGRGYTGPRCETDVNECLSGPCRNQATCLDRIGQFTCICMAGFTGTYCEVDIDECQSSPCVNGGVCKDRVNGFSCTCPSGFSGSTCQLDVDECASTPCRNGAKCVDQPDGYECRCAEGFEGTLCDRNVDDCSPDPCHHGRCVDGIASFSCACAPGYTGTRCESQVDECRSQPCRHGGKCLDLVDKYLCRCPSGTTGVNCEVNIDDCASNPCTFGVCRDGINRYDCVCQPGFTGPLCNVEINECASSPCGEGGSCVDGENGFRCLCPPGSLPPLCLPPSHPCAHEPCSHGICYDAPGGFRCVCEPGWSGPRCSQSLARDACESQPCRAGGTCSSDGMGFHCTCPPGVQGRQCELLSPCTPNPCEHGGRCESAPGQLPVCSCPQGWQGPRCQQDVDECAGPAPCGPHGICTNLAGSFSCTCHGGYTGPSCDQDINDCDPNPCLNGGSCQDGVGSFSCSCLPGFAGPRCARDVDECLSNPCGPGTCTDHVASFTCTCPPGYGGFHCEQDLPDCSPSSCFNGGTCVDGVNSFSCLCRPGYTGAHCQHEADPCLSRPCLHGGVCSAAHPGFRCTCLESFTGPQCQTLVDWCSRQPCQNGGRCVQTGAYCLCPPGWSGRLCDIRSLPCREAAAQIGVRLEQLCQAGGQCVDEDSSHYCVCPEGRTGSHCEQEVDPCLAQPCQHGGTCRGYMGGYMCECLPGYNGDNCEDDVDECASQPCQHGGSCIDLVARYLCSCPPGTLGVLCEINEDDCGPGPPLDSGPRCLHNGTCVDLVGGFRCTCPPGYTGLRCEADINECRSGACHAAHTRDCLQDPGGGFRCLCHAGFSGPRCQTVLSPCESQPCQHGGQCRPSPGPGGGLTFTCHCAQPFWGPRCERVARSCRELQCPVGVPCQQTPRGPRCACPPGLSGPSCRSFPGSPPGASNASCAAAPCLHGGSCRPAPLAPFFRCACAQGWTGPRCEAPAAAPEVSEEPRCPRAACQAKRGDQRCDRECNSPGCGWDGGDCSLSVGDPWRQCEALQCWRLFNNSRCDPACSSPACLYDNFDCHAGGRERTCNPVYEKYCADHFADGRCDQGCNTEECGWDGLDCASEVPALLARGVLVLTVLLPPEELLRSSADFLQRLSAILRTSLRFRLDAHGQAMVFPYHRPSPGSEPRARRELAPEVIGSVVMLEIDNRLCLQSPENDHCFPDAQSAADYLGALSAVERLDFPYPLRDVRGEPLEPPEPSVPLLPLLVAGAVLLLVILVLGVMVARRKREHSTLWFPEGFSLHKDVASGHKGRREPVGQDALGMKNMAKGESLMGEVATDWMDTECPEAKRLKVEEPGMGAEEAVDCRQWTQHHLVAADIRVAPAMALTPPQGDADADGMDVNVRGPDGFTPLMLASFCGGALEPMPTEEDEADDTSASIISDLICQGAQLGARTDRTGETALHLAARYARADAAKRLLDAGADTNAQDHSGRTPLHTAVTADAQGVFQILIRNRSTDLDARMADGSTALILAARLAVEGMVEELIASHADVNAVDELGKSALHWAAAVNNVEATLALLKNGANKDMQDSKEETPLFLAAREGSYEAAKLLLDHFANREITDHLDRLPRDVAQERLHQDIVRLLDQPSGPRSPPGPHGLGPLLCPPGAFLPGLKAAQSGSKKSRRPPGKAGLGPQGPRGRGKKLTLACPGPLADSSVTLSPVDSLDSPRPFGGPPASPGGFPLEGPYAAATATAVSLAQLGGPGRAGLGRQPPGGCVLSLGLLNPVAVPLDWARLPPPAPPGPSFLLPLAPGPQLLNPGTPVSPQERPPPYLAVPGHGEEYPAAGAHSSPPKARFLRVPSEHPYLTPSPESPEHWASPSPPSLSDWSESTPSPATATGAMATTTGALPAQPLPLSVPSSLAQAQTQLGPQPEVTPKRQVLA
# [20] = probe aEGFR binding to arrayed compounds – biochemical, biotinylated probe, 635/667 nm fluorescence, primary screen (AID 1097); conditions: small-molecule microarray, higher = more signal;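 also: probe is a biotinylated anti-EGFR antibody binding compounds printed on slides; score combines fluorescence near 667 nm and signal to noise of each spot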
Compound,composite z-score [1],composite z-score [2],composite z-score [3],composite z-score [4],composite z-score [5],composite z-score [6],composite z-score [7],z-score [8],composite z-score [9],composite z-score [10],composite z-score [11],z-score [12],z-score [13],z-score [14],composite z-score [15],z-score [16],composite z-score [17],composite z-score [18],composite z-score [19],composite z-score [20]
CCCCN1CC=CC23O[C@@H]4/C=C\CCCOC(=O)C4[C@H]2C(=O)N(CCCCCCO)[C@@H]3C1=O (stereo not given in full),0.179,-0.619,-0.144,-0.785,-0.868,2.04,1.15,-1.38 (inactive),-1.09,-0.0994,0.988,-0.917 (inactive),-0.818 (inactive),-0.771 (inactive),3.56,1.79 (inactive),-0.19,-0.676,-0.0185,-0.262
C=CCC(OC(C)=O)[C@@H]1[C@@H](N(Cc2ccc(-c3ccccc3)cc2)C(=O)Cc2ccc(OC)cc2)c2cc(OCCCO)ccc2N1C(=O)c1ccc2ccccc2c1 (stereo not given in full),-0.286,1.09,-0.0486,0.269,-0.238,-0.157,-0.659,-0.808 (inactive),0.544,-0.283,0.238,-0.675 (inactive),0.121 (inactive),-0.193 (inactive),0.622,-0.584 (inactive),-0.154,0.138,0.0678,-0.17
C=C1C(=O)C=C2CN(C(=O)c3ccccc3)[C@@](Cc3ccc(F)cc3)(C(=O)OC)[C@@H]12,0.891,-0.595,0.25,1.12,1.71,1.89,1.09,4.89 (inactive),1.87,-0.129,0.356,-23.7 (active),-15.9 (active),-2.6 (inactive),3.47,-0.57 (inactive),0.513,0.0319,1.05,0.0071
CCCCCCc1nc(-c2ccc(OC)nc2)c(C)c2c1[Si](C(C)C)(C(C)C)OC2,-0.314,-0.0637,-0.0502,-0.234,0.0716,-0.64,-0.59,0.329 (inactive),0.0446,-0.0994,0.319,-0.0796 (inactive),-0.329 (inactive),0.182 (inactive),-0.627,0.836 (inactive),0.054,0.293,0.0448,-0.131
COCCOC(=O)N1C(=O)[C@@]2(c3cc(C#CCC(C(=O)OC)C(=O)OC)ccc31)[C@H](C(N)=O)[C@H]1C(=O)O[C@H](c3ccccc3)[C@H](c3ccccc3)N1[C@@H]2c1ccccc1OCCO,-0.453,-0.413,-0.152,0.47,0.937,0.555,1.19,-1.3 (inactive),0.6,-0.0618,1.55,-2.36 (inactive),-1.12 (inactive),2.65 (inactive),1.89,0.533 (inactive),-0.204,1.56,1.06,-0.0661
COc1cccc(C)c1NC(=O)O[C@H]1[C@H](OC(=O)Nc2ccc3c(c2)OCO3)[C@H](OC(=O)Nc2ccc3c(c2)OCO3)[C@@H](OC)O[C@@H]1CO,0.394,0.439,0.06,0.867,1.25,1.13,1.35,3.61 (inactive),1.05,0.12,1.55,1.5 (inactive),0.718 (inactive),4.29 (inactive),3.19,0.358 (inactive),0.107,0.701,1.04,-0.0192
Cc1c(NC(=O)/C(C#N)=C/C=C/c2ccc([N+](=O)[O-])cc2)c(=O)n(-c2ccccc2)n1C,-0.309,0.129,-0.0718,0.906,1.63,1.65,1.25,3.34 (inactive),0.854,-0.0867,1.49,0.437 (inactive),-0.914 (inactive),0.0795 (inactive),3.17,-1.46 (inactive),-0.022,0.305,1.04,0.0506
COCCOC(=O)N1C(=O)[C@@]2(c3cc(C#CCNC(N)=O)ccc31)[C@H](c1ccccc1OCCO)N1[C@H](c3ccccc3)[C@H](c3ccccc3)OC(=O)[C@H]1[C@@H]2C(=O)N1CCCCCCC1,1.63,0.646,0.0495,0.57,0.725,0.665,1.1,0.515 (inactive),1.29,1,1.49,0.221 (inactive),0.47 (inactive),2.37 (inactive),1.79,-0.515 (inactive),0.365,0.911,1.11,-0.0121
COc1ccc(CCNC(=O)[C@@]2(c3ccc([N+](=O)[O-])cc3)CC(=O)N(C3CCCCC3)[C@@H]2c2ccc(CO)cc2I)cc1,0.897,0.0603,0.0903,0.33,0.964,0.486,0.827,-1.64 (inactive),-0.121,0.386,1.39,0.717 (inactive),0.0908 (inactive),5.88 (inactive),2.34,0.793 (inactive),-0.0544,0.153,0.594,0.227
[N-]=[N+]=Nc1ccccc1C[C@]1(C(N)=O)COC(c2ccc(OCCCO)cc2)=N1,1.05,-0.455,0.0247,0.149,0.278,1.81,1.34,3.48 (inactive),0.236,-0.0618,-0.0424,-0.684 (inactive),-0.846 (inactive),0.0643 (inactive),2.84,0.0474 (inactive),0.538,-0.863,-0.0154,0.516
